# Measurements reported in PubChem BioAssay (Tox21).
# Results filed as inconclusive are left out. Where a call stands in place of a potency, no number is given. Calls of active or inactive are those of the source. Unless noted, the call rests on the fitted dose curve; in most records, active means well fitted curve in the direction sought with a large enough effect in the repeat runs; inconclusive means weak or mixed curves; inactive means no such curve, though single readings can be large; an effect the other way counts as inactive or inconclusive.
# Test system: not listed separately
# Assay: qHTS assay to identify small molecule agonists of the androgen receptor (AR) signaling pathway in the presence of an antagonist - cell viability counter screen (AID 1259379);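 further: MDA-kb2 human breast cancer cells carrying an MMTV luciferase reporter; nearly all actives have a fitted effect of over 25% in size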
# Conditions: MDA-kb2 viability, CellTiter-Fluor, 16 h; series mostly up to 92.4 µM
# In short: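 Counter screen for cell viability run in parallel with the AR agonist-mode luciferase assay. MDA-kb2 cells were co-treated with nilutamide (3.0uM final) and compounds, then incubated 16 hr at 37C, and CellTiter-Fluor fluorescence was measured.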
row,Compound,Potency
1,Oc1ccc(Cc2ccccc2)cc1,inactive
2,CC(Cc1cccc(C(F)(F)F)c1)NCCOC(=O)c1ccccc1 (configuration not stated),inactive
3,O=S1(=O)c2cccc3cccc(c23)N1CCCN1CCN(c2ccc(F)cc2)CC1,inactive
4,O=C(O)Cn1c(C(=O)Nc2nc(-c3ccccc3Cl)cs2)cc2ccccc21,inactive
5,CC(C)=CCCC(C)CC=O (configuration not stated),inactive
6,O=C(O)Cc1cc(I)c(Oc2ccc(O)c(I)c2)c(I)c1,inactive
7,OCC1CC2CC1C1CCC(CO)C21 (configuration not stated),inactive
8,C=CC(=O)OCCOC(=O)CCC(=O)O,inactive
9,CN1CCN(C2=Nc3cc(Cl)ccc3Nc3ccccc32)CC1,inactive
10,CC(=O)Nc1ccc(/C=N/NC(N)=S)cc1,inactive
11,CC(=O)c1ccc2c(c1)[C@H](NC(=O)c1ccc(F)cc1)[C@@H](O)C(C)(C)O2,inactive
12,CN(C)CC[C@@H](c1ccc(Br)cc1)c1ccccn1,inactive
13,C[C@@H](C1=C(CCN(C)C)Cc2ccccc21)c1ccccn1,inactive

# Test system: not listed separately
# Assay: qHTS assay to identify small molecule agonists of the estrogen receptor beta (ER-beta) signaling pathway - cell viability counter screen (AID 1259380); further: nearly all actives have a fitted effect of over 30% in size; further: potency means the concentration at half of the fitted maximal effect
# Conditions: ER-beta-bla HEK293T viability, CellTiter-Glo luminescence, 16 h; series mostly up to 92.4 µM
# In short: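 In this qHTS counter screen, HEK293T cells carrying an ER-beta/UAS beta-lactamase reporter, grown in 2% charcoal-stripped FBS, received compound for 16 hr; ATP-based CellTiter-Glo luminescence was then read after 30 min at room temperature.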
row,Compound,Potency
1,CCCCCCCCCCCCCCCBr,inactive
2,NC(N)=N/N=C/c1c(Cl)cccc1Cl,29.8 µM (active)
3,Cn1sccc1=O,inactive
4,O=C(O)Cc1sc(-c2ccccc2)nc1-c1ccc(Cl)cc1,21.1 µM (active)
5,Cc1cccc(Oc2ccccc2)c1,9.44 µM (active)
6,COC(=O)CSc1cc(N=c2sc(=O)n3n2CCCC3)c(F)cc1Cl,inactive
7,Cc1ccccc1N=Nc1ccc(N=Nc2c(O)ccc3ccccc23)c(C)c1,inactive
8,Cl/C(=C\n1cncn1)c1ccc(Cl)cc1Cl,inactive
9,CCCCCCCCCCCCCCCC(=O)OC/C=C(C)/C=C/C=C(C)/C=C/C1=C(C)CCCC1(C)C,inactive
10,CN1CCC(=C2c3ccccc3CCc3sccc32)CC1,26.6 µM (active)
11,COC(Cc1ccccc1)OC,inactive
12,NCCCOCCOCCOCCCN,15.4 µM (active)
13,CCCCCCCCCCCCC(=O)O,54.6 µM (active)

# Biological target: Androgen receptor (Homo sapiens) (UniProt P10275)
# Sequence (P10275 whole entry, looked up): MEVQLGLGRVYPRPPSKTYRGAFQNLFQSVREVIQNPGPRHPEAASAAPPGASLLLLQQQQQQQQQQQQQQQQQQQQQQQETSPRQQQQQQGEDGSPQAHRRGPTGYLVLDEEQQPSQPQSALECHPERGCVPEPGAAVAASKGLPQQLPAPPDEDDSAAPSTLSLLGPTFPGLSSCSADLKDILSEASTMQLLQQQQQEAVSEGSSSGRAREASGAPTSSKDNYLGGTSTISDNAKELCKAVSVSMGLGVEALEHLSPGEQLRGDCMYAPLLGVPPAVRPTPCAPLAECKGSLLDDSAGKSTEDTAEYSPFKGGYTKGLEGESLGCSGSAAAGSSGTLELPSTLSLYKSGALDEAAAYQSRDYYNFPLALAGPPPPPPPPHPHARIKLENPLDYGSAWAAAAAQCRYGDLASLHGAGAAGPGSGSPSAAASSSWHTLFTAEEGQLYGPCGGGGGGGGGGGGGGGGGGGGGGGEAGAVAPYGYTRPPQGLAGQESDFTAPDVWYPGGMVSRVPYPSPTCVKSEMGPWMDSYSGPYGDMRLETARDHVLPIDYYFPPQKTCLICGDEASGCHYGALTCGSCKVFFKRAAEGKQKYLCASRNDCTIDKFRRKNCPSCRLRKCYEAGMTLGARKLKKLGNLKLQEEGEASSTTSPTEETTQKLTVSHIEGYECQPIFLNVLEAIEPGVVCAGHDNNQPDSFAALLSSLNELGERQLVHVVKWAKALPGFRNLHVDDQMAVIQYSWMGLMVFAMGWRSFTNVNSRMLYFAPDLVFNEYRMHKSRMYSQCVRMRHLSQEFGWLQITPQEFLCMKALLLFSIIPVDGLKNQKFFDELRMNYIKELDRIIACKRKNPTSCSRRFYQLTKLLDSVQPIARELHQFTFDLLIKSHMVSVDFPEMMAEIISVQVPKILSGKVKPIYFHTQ
# Assay: qHTS assay to identify small molecule agonists of the androgen receptor (AR) signaling pathway in the presence of an antagonist (AID 1259381; calls by dose curve; further: nearly all actives have a fitted effect of over 15% in size)
# Conditions: MDA-kb2 MMTV-luciferase, AR agonist + nilutamide, 16 h; series mostly up to 92.4 µM
# In short: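 AR antagonist background: nilutamide 3.0uM final. Cell line: MDA-kb2, MMTV-driven luciferase, responsive to both AR and GR. Exposure 16hr, 37C, no CO2; ONE-Glo luminescence.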
row,Compound,Potency
1,NC(N)=N/N=C/c1c(Cl)cccc1Cl,inactive
2,Cc1cc(O)ccc1N,inactive
3,O=C(O)Cc1sc(-c2ccccc2)nc1-c1ccc(Cl)cc1,inactive
4,COC(=O)CSc1cc(N=c2sc(=O)n3n2CCCC3)c(F)cc1Cl,inactive
5,NCCCN(CCO)CCO,inactive
6,CCC(C)N(C)C(=O)c1cc2ccccc2c(-c2ccccc2Cl)n1 (configuration not stated),inactive

# Test system: not listed separately
# Assay: qHTS assay to identify small molecule antagonists of the estrogen receptor beta (ER-beta) signaling pathway - cell viability counter screen (AID 1259382); further: nearly all actives have a fitted effect of over 55% in size; further: potency means the concentration at half of the fitted maximal effect
# Conditions: ER-beta-UAS-bla HEK293T viability, CellTiter-Glo luminescence, 16 h; series mostly up to 92.4 µM
# In short: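 HEK293T ER-beta-UAS-bla, 2% charcoal-stripped FBS; compounds + 1nM E2 16 hr 37C; CellTiter-Glo luminescence, 30 min RT.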
row,Compound,Potency
1,CCCCCCCCCCCCCCCBr,inactive
2,Oc1ccc(Cc2ccccc2)cc1,inactive
3,C#CCOC(=O)[C@@H](C)Oc1ccc(Oc2ncc(Cl)cc2F)cc1,inactive
4,CC(Cc1cccc(C(F)(F)F)c1)NCCOC(=O)c1ccccc1 (configuration not stated),inactive
5,Nc1nc(N)c(-c2ccccc2)s1,inactive
6,Cn1sccc1=O,inactive
7,O=C1c2cccc(O)c2C(=O)c2c(O)cc(CO)cc21,inactive
8,CC(C)=CCCC(C)CC=O (configuration not stated),inactive
9,N#CCCNCCC#N,inactive
10,COC(=O)CSc1cc(N=c2sc(=O)n3n2CCCC3)c(F)cc1Cl,inactive
11,O=C(O)Cc1cc(I)c(Oc2ccc(O)c(I)c2)c(I)c1,inactive
12,Cl/C(=C\n1cncn1)c1ccc(Cl)cc1Cl,inactive
13,CCCCCCCCCCCCCCCC(=O)OC/C=C(C)/C=C/C=C(C)/C=C/C1=C(C)CCCC1(C)C,inactive
14,CN1CCC(=C2c3ccccc3CCc3sccc32)CC1,21.1 µM (active)
15,Oc1ccc(C(O)CNCCCCCCNCC(O)c2ccc(O)c(O)c2)cc1O (configuration not stated),inactive
16,C=CC(=O)OCCOC(=O)CCC(=O)O,inactive
17,CC(=O)Nc1ccc(/C=N/NC(N)=S)cc1,inactive
18,CC(=O)c1ccc2c(c1)[C@H](NC(=O)c1ccc(F)cc1)[C@@H](O)C(C)(C)O2,inactive
19,CN(C)CC[C@@H](c1ccc(Br)cc1)c1ccccn1,inactive
20,C[C@@H](C1=C(CCN(C)C)Cc2ccccc21)c1ccccn1,inactive
21,COC(Cc1ccccc1)OC,inactive
22,NCCCN(CCO)CCO,inactive
23,N#Cc1cc2ccccc2c2ccccc12,inactive
24,CC1CCc2cc(F)cc3c(=O)c(C(=O)O)cn1c23 (configuration not stated),inactive
25,CCC(C)N(C)C(=O)c1cc2ccccc2c(-c2ccccc2Cl)n1 (configuration not stated),inactive
26,COc1cc(C(C)(C)C)c(O)c(C(C)(C)C)c1,inactive

# Biological target: Estrogen receptor (Homo sapiens) (UniProt P03372)
# Sequence (P03372 whole entry, looked up): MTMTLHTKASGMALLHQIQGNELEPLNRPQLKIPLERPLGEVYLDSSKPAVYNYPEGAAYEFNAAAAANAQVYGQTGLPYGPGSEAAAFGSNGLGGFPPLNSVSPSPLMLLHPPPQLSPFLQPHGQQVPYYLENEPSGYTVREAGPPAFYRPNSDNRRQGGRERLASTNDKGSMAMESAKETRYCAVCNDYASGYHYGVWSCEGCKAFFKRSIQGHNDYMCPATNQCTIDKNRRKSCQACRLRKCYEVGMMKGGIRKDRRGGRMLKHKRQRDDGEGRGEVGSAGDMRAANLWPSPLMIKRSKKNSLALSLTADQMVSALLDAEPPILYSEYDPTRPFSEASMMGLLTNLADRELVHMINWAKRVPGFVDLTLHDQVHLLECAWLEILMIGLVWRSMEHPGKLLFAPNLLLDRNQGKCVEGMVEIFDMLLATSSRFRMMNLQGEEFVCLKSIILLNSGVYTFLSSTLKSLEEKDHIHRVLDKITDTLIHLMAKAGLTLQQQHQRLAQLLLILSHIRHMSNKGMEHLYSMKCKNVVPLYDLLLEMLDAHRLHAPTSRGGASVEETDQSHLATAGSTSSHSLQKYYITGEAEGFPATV
# Assay: qHTS assay to identify small molecule agonists of the estrogen receptor alpha (ER-alpha) signaling pathway in the presence of an antagonist (AID 1259383; calls by dose curve; further: top concentration of the series differs between compounds; nearly all actives have a fitted effect of over 15% in size)
# Conditions: VM7Luc4E2 cells, ERE-luciferase, +ICI-182,780, 22 h; series mostly up to 92.4 µM
# In short: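 ER-alpha agonism measured under antagonist challenge: 10.0nM ICI-182,780 (final) plus compound, 15 concentrations, 22hr, VM7Luc4E2 ERE-luciferase cells. Read by luminescence.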
row,Compound,Potency
1,CCCCCCCCCCCCCCCBr,inactive
2,C#CCOC(=O)[C@@H](C)Oc1ccc(Oc2ncc(Cl)cc2F)cc1,inactive
3,NC(N)=N/N=C/c1c(Cl)cccc1Cl,inactive
4,O=S1(=O)c2cccc3cccc(c23)N1CCCN1CCN(c2ccc(F)cc2)CC1,inactive
5,O=C(O)Cn1c(C(=O)Nc2nc(-c3ccccc3Cl)cs2)cc2ccccc21,inactive
6,Cn1c(=O)c2c(ncn2CC(O)CO)n(C)c1=O (configuration not stated),inactive
7,Cc1cc(O)ccc1N,inactive
8,Cn1sccc1=O,inactive
9,O=C1c2cccc(O)c2C(=O)c2c(O)cc(CO)cc21,inactive
10,O=C(O)Cc1sc(-c2ccccc2)nc1-c1ccc(Cl)cc1,inactive
11,N#CCCNCCC#N,inactive
12,Cc1cccc(Oc2ccccc2)c1,inactive
13,Cc1ccccc1N=Nc1ccc(N=Nc2c(O)ccc3ccccc23)c(C)c1,inactive
14,CN1CCC(=C2c3ccccc3CCc3sccc32)CC1,inactive
15,OCC1CC2CC1C1CCC(CO)C21 (configuration not stated),inactive
16,CN1CCN(C2=Nc3cc(Cl)ccc3Nc3ccccc32)CC1,inactive
17,CN(C)CC[C@@H](c1ccc(Br)cc1)c1ccccn1,inactive
18,COC(Cc1ccccc1)OC,inactive
19,NCCCOCCOCCOCCCN,inactive
20,NCCCN(CCO)CCO,inactive
21,CCCCCCCCCCCCC(=O)O,inactive
22,N#Cc1cc2ccccc2c2ccccc12,inactive
23,CCC(C)N(C)C(=O)c1cc2ccccc2c(-c2ccccc2Cl)n1 (configuration not stated),inactive
24,CCCCC(CC)COCCCN (configuration not stated),inactive
